BoNT-A LC inh2 = BoNT A light chain protease inhibition; multiplex microsphere protease substrate cleavage, flow cytometry; inhibition, % at 10 µM; actives 0.17% (n = 360,000); also: plate controls were buffer without enzyme for full effect and enzyme alone for no effect
Bead autofluor = counter-screen for toxin protease inhibitors: compound fluorescence; actives 3.1% (n = 360,000); fluorescence intensity (test concentration not listed); compound autofluorescence counterscreen, microsphere flow cytometry; stronger effect = higher value; in the data active = fluorescence intensity above about 16000
FBA Mtb inh = inhibits M. tuberculosis FBA enzyme; actives 2.3% (n = 360,000); AID 588726; purified M. tuberculosis FBA, fluorescence read-out; inhibition, % at 1 µM; in the data active = inhibition above about 27%;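 also: 0% = vehicle and 100% = reference inhibitor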
GDH-TPI counter-1 = counter-screen for M. tuberculosis FBA inhibitors: GDH-TPI coupled enzymes. inhibition, % at 4.8 µM. GDH-TPI coupled enzyme counterscreen, NADH absorbance. actives 1.2% (n = 360,000). AID 588335; in the data active = inhibition above about 30%;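 also: 0% = DMSO wells and 100% = wells lacking the enzyme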
Anthrax LF inh2 = inhibitors of Bacillus anthracis lethal factor protease | multiplex microsphere protease cleavage assay, LF | inhibition, % at 10 µM | actives 0.12% (n = 360,000) | AID 588501; also: plate controls were buffer without enzyme for full effect and enzyme alone for no effect
BoNT-F LC inh = BoNT F light chain protease inhibition; actives 0.22% (n = 360,000); Multiplex microsphere protease cleavage assay, flow cytometry; AID 588497; inhibition, % at 10 µM; in the data active = inhibition above about 35%, passing the limit was not always enough; also: plate controls were buffer without enzyme for full effect and enzyme alone for no effect
Mtb FBA inh conf = confirmation of M. tuberculosis fructose-bisphosphate aldolase inhibitors; inhibition, % at 1 µM; shares compounds with FBA Mtb inh; purified M. tuberculosis FBA, fluorescence read-out; AID 651616; actives 78% (n = 5,600); in the data active = inhibition above about 27%;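 also: 0% = vehicle wells and 100% = reference inhibitor wells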
GDH-TPI counter-2 = inhibits GDH-TPI coupling enzymes, flagging Mtb FBA hits; shares compounds with FBA Mtb inh; GDH-TPI coupled enzyme counterscreen, fluorescence; inhibition, % at 1 µM; actives 81% (n = 5,600); in the data active = inhibition above about 10%
An asterisk follows results filed as active; ? = inconclusive; . = no result given; + = active, no number; ! = repeats disagree. An excerpt weighted towards active compounds, which were near 6.7% of everything screened. Rule as the data show it, unless noted: active = inhibition above about 30%; inconclusive = no clear call, values can overlap the other calls; inactive = below that.

SMILES	BoNT-A LC inh2	Bead autofluor	FBA Mtb inh	GDH-TPI counter-1	Anthrax LF inh2	BoNT-F LC inh	Mtb FBA inh conf	GDH-TPI counter-2
O=C(O)C1CCN(C(=O)COc2ccc3c4c(c(=O)oc3c2)CCC4)CC1	1.0	2899	41.0*	15.7	1.0	6.8	124.2*	78.8*
CCOC(=O)Cn1cc(Cn2c3ccccc3c(=O)n2C(C)C)nn1	0.0	5933	68.6*	.	-17.1	-6.0	7.7	1.2
CC1=C(C)C(OCCBr)N(c2cc(O)c(Cl)cc2F)C1=O (stereo unspecified)	-1.1	4362	1.6	-3.9	-6.2	-9.6	.	.
CCOc1c2ccc(C(=O)NCCCCc3ccccc3)cc2nn1C	-0.8	3089	60.0*	10.3	-0.3	-4.5	2.8	0.3
CNc1ccccc1C(=O)OCC(=O)N(CCOC)c1c(N)n(CC(C)C)c(=O)[nH]c1=O	?	6287	92.4*	10.4	?	?	+	+
COc1cccc(/C=C/C(=O)OC(C)C(=O)Nc2c(C)n(C)n(-c3ccccc3)c2=O)c1 (stereo unspecified)	0.6	5092	28.7*	4.2	-7.5	-4.0	122.4*	101.2*
COc1ccc2c(c1)C1=NN(/C(C)=C/C(C)=O)C(c3ccc(F)cc3)C1CC2 (stereo unspecified)	0.5	15484	3.2	3.6	1.4	9.5	.	.
O=C(O)CCC(=O)N1CCc2cc(S(=O)(=O)NCCc3ccc(Cl)cc3)ccc21	-1.8	4815	4.0	-2.5	-2.7	-0.7	.	.
COc1ccccc1C1CN(c2ccccc2)N=C1c1cccs1 (stereo unspecified)	12.5	9944	84.7*	6.6	14.9	3.2	4.3	-4.5
O=C(NCCCCCCNC(=O)c1cccs1)c1cccs1	-0.5	2183	-0.1	-2.3	-0.6	-4.7	.	.
COC(=O)Cc1ccc(OCc2ccc(Cl)nc2)cc1	-1.1	4067	53.3*	-5.0	-4.3	-8.2	147.9*	102.3*
CN1CCCC1(C)C(=O)NCc1ccc(F)cc1Cl (stereo unspecified)	0.6	3812	1.6	8.9	-9.7	5.4	.	.
COc1ccc(-c2nc3ncnn3cc2C)cc1F	-0.4	4052	73.5*	-3.8	-0.8	-11.2	+	+
CCOc1ccc2oc(C(=O)OCC(=O)N3CC(C)OC(C)C3)c(C)c2c1 (stereo unspecified)	-0.6	3063	45.8*	4.9	-1.7	-0.5	+	+
N=c1c(C(=O)NCCN2CCOCC2)cc2c(=O)n3ccccc3nc2n1Cc1ccc(F)cc1	2.1	6127	40.3*	0.0	3.1	-5.6	102.8*	80.7*
Nc1ccc2nc(-c3ccccn3)[nH]c2c1	-0.5	2723	-0.8	28.7	-1.5	-9.5	.	.
COc1cc(C(=O)NCc2ccc(C(=O)NCC(OC)OC)cc2)cc(OC)c1OC	0.1	4490	-1.1	-1.2	1.8	-3.7	.	.
c1ccc(C2=NN(c3ccccc3)CC2)cc1	-0.3	3685	48.5*	24.7	1.4	-5.3	-1.7	-5.1
CCn1cc(C(=O)NCCCOC)c(=O)c2cc(S(=O)(=O)N3CCC(C)CC3)ccc21	1.2	4126	-2.9	19.0	-3.5	-1.0	.	.
CC(=O)C(Cc1ccc(Cl)nc1)Cc1ccc(Cl)nc1	-0.5	4300	-0.4	-3.7	7.9	-1.9	.	.
CN(C)CCCOC(=O)c1sc2ccccc2c1Cl	-0.2	4382	5.0	0.6	1.2	-5.9	.	.
CCc1ccccc1NC(=S)NCc1cccn1C	-0.6	2552	1.2	6.4	-0.3	-4.9	.	.
COc1cc(-c2cc3nc(NC4CCCCC4)ccn3n2)cc(OC)c1OC	0.1	2922	30.8*	10.7	-6.5	-6.2	-7.9	-6.6
Oc1ccc(-c2nc3ccccc3s2)cc1	-1.2	5298	94.4*	12.1	-8.6	-3.0	75.4*	63.2*
CCO[C@H]1OC(C(=O)Nc2ccccc2)=C[C@@H](c2ccc(Br)cc2)[C@@H]1CCCO	0.1	3845	2.4	-13.5	-4.8	-2.1	.	.
SMILES	BoNT-A LC inh2	Bead autofluor	FBA Mtb inh	GDH-TPI counter-1	Anthrax LF inh2	BoNT-F LC inh	Mtb FBA inh conf	GDH-TPI counter-2
CC(=O)NCCNc1nc2cc(-c3ccc4c(ccn4C)c3)sc2c(=O)n1C	-0.2	4256	32.8*	10.6	1.3	-4.8	78.0*	83.1*
CCc1nnc(NC(=O)CCS(=O)(=O)Cc2ccccc2)s1	-0.8	3917	1.3	4.5	-1.9	-10.6	.	.
O=C(/C=C/c1ccc(-c2ccccc2[N+](=O)[O-])o1)c1ccco1	6.4	2239	-9.4	11.2	4.8	-1.5	.	.
COc1ccccc1C(=O)NCCNc1nc2cc(C)cc(C)c2cc1C#N	0.9	3954	5.5	9.6	0.3	16.0	.	.
NC(=O)C1Cc2ccccc2CN1C(=O)c1cccc(Oc2ccccc2)c1 (stereo unspecified)	0.2	3721	-1.1	-1.8	-21.6	5.9	.	.
Cc1c(-c2ccccc2)[nH]n2c(=O)c3c(nc12)CCCC3	-2.2	11483	13.4	7.3	-2.2	-14.9	.	.
CC1=CC2=NC(=O)CC(C)(C(=O)N(CC(=O)NC3CCCC3)c3ccccc3C)N2C=C1 (stereo unspecified)	0.9	4321	62.0*	10.1	-0.7	-1.7	+	+
CCOC(=O)NN1C(=O)c2ccccc2NC1c1ccc(OC)c(OC)c1 (stereo unspecified)	-1.1	4282	43.2*	-8.9	-4.0	-3.6	4.6	-4.1
CC(=O)N(C)C1(c2nnnn2CCOC(=O)Nc2ccc(Cl)cc2)CCCCC1	-0.5	2839	52.2*	-15.1	-6.1	-1.6	12.7	4.4
CC(C)(C)c1ccc(OCC(=O)NNC(=O)c2cccnc2)cc1	-0.3	4326	6.8	-3.1	1.6	-0.7	.	.
CC1CCCC(C)N1C(=O)COc1ccc(C(=O)N/N=C/c2ccc(C(=O)O)cc2)cc1 (stereo unspecified)	0.3	2256	60.0*	-0.6	-1.8	1.9	119.7*	96.8*
COc1cccc(C(O)c2ncc(-c3cccc4ccccc34)[nH]2)c1 (stereo unspecified)	-0.2	3356	47.8*	-12.5	-5.0	-1.2	56.0*	46.6*
c1ccc(Cn2c(NCc3ccncc3)nc3ccccc32)cc1	-0.3	5919	0.2	-10.9	-4.2	-1.8	.	.
Cc1ccc(NCc2ccc(Cl)nc2)c(NCc2ccc(Cl)nc2)c1	-1.4	2405	27.8*	3.5	-3.6	-11.8	-5.4	-6.5
O=C(Nc1ncc(Cc2ccccc2)s1)C1=NCCN1	-1.4	3266	65.2*	8.8	-5.4	2.9	93.0*	77.3*
